Data taken from PubChem BioAssay (EPA / NIEHS).
Calls of active or inactive are those of the source. How the source made its calls: active means hit-call score of the fitted dose curve at least 0.9, where 1 is the maximum; inactive means score below 0.9.

Key:
[1] = read-out: Vascular cell adhesion molecule 1 (VCAM1), VCAM1 (gene 7412); assay: BSK_4H_VCAM1: BioMAP Diversity Plus: 4H Assay for Vascular cell adhesion molecule 1 (VCAM1) Biomarker Activity (AID 2283033); settings: primary human endothelial cells (HUVEC); actives raise or lower the signal
Method in brief: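 HUVEC, 24 h post-dose; VCAM-1 by ELISA. Bidirectional curve fit vs DMSO baseline. Parallel SRB total-protein stain (0.1% SRB after 10% TCA fixation, 560 nm) for cytotoxicity.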

[2] = read-out: Interferon-gamma inducible Protein 10 (IP10), CXCL10 (gene 3627); assay: BSK_BE3C_IP10: BioMAP Diversity Plus: BE3C Assay for Interferon-gamma inducible Protein 10 (IP10) Biomarker Activity (AID 2283034); settings: primary human bronchial epithelial cells; actives raise or lower the signal
Method in brief: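 ELISA readout of IP-10 in BE3C system: primary human bronchial epithelial cells, 24 h post-dosing; bidirectional curve fit vs DMSO baseline.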

[3] = read-out: Monokine induced gamma interferon (MIG), CXCL9 (gene 4283); assay: BSK_BE3C_MIG: BioMAP Diversity Plus: BE3C Assay for Monokine induced gamma interferon (MIG) Biomarker Activity (AID 2283035); settings: primary human bronchial epithelial cells; actives raise or lower the signal
Method in brief: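 Dose cells (human primary bronchial epithelial), incubate 24 h, quantify MIG by ELISA, then fit concentration–response in both directions relative to DMSO control.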

[4] = read-out: Transforming growth factor beta 1 (TGFb1), TGFB1 (gene 7040); assay: BSK_BE3C_TGFb1: BioMAP Diversity Plus: BE3C Assay for Transforming growth factor beta 1 (TGFb1) Biomarker Activity (AID 2283036); settings: primary human bronchial epithelial cells; actives raise or lower the signal
Method in brief: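 Read-out: ELISA for TGF-b1 in primary human bronchial epithelial cultures, 24 h post-dose. Bidirectional curve fitting vs DMSO control; gain or loss of signal both scored.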

[5] = read-out: Plasminogen activator inhibitor-1 (PAI1), SERPINE1 (gene 5054); assay: BSK_BE3C_PAI1: BioMAP Diversity Plus: BE3C Assay for Plasminogen activator inhibitor-1 (PAI1) Biomarker Activity (AID 2283037); settings: primary human bronchial epithelial cells; actives raise or lower the signal
Method in brief: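 ELISA read-out of PAI-1 from human bronchial epithelial primary cells, 24 h post-dosing; bidirectional curve fit vs DMSO baseline, gain or loss of signal scored.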

[6] = read-out: urokinase plasminogen activator (uPA), PLAU (gene 5328); assay: BSK_BE3C_uPA: BioMAP Diversity Plus: BE3C Assay for urokinase plasminogen activator (uPA) Biomarker Activity (AID 2283038); settings: primary human bronchial epithelial cells; actives raise or lower the signal
Method in brief: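 Bronchial epithelial cells (human, primary); chemical 24 h; uPA by ELISA; bidirectional fit vs DMSO. SRB (0.1%, after 10% TCA fixation, 560 nm) in parallel cultures for cytotoxicity.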

[7] = read-out: Urokinase-type plasminogen activator receptor (uPAR), PLAUR (gene 5329); assay: BSK_BE3C_uPAR: BioMAP Diversity Plus: BE3C Assay for Urokinase-type plasminogen activator receptor (uPAR) Biomarker Activity (AID 2283039); settings: primary human bronchial epithelial cells; actives raise or lower the signal
Method in brief: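 ELISA readout of uPAR on human lung primary bronchial epithelial cells, 24 h post-dosing. Bidirectional curve fit relative to DMSO vehicle baseline; gain or loss of signal both scored.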

[8] = read-out: Interleukin-6 (IL6), IL6 (gene 3569); assay: BSK_CASM3C_IL6: BioMAP Diversity Plus: CASM3C Assay for Interleukin-6 (IL6) Biomarker Activity for (AID 2283040); settings: primary human coronary artery smooth muscle cells; actives raise or lower the signal
[9] = read-out: Tissue plasminogen activator (tPA), PLAT (gene 5327); assay: BSK_BE3C_tPA: BioMAP Diversity Plus: BE3C Assay for Tissue plasminogen activator (tPA) Biomarker Activity (AID 2283041); settings: primary human bronchial epithelial cells; actives raise or lower the signal
Method in brief: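 ELISA read-out of tPA on human primary bronchial epithelial cells, 24 h post-dosing; bidirectional fit vs DMSO negative control/baseline.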

[10] = read-out: Interleukin-8 (IL8), CXCL8 (gene 3576); assay: BSK_CASM3C_IL8: BioMAP Diversity Plus: CASM3C Assay for Interleukin-8 (IL8) Biomarker Activity (AID 2283042); settings: primary human coronary artery smooth muscle cells; actives raise or lower the signal;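 further: IL-8 protein level quantified by ELISA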
[11] = read-out: Human Leukocyte Antigen - DR isotype (HLADR), HLA-DRA (gene 3122); assay: BSK_CASM3C_HLADR: BioMAP Diversity Plus: CASM3C Assay for Human Leukocyte Antigen - DR isotype (HLADR) Biomarker Activity (AID 2283043); settings: primary human coronary artery smooth muscle cells; actives raise or lower the signal;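 further: cell-surface HLA-DR protein level quantified by ELISA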
[12] = read-out: Macrophage colony-stimulating factor (MCSF), CSF1 (gene 1435); assay: BSK_CASM3C_MCSF: BioMAP Diversity Plus: CASM3C Assay for Macrophage colony-stimulating factor (MCSF) Biomarker Activity (AID 2283044); settings: primary human coronary artery smooth muscle cells; actives raise or lower the signal;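 further: M-CSF protein amount quantified by ELISA after 24 h exposure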
[13] = read-out: Low-density lipoprotein receptor (LDLR), LDLR (gene 3949); assay: BSK_CASM3C_LDLR: BioMAP Diversity Plus: CASM3C Assay for Low-density lipoprotein receptor (LDLR) Biomarker Activity (AID 2283045); settings: primary human coronary artery smooth muscle cells; actives raise or lower the signal;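 further: LDLR protein level on the cell surface quantified by ELISA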
[14] = read-out: Monocyte Chemoattractant Protein-1 (MCP1), CCL2 (gene 6347); assay: BSK_CASM3C_MCP1: BioMAP Diversity Plus: CASM3C Assay for Monocyte Chemoattractant Protein-1 (MCP1) Biomarker Activity (AID 2283046); settings: primary human coronary artery smooth muscle cells; actives raise or lower the signal;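 further: MCP-1 level quantified by ELISA 24 h after dosing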
[15] = BSK_CASM3C_Proliferation: Cell Proliferation Assessment in the BioMAP Diversity Plus: CASM3C Assay (AID 2283047); settings: primary human coronary artery smooth muscle cells;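 further: sulforhodamine B total protein stain as relative cell number at 560 nm; sub-confluent cells exposed 48 h before staining; fitted both ways against DMSO so gain or loss of cell number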
[16] = read-out: Monokine induced gamma interferon (MIG), CXCL9 (gene 4283); assay: BSK_CASM3C_MIG: BioMAP Diversity Plus: CASM3C Assay for Monokine induced gamma interferon (MIG) Biomarker Activity (AID 2283048); settings: primary human coronary artery smooth muscle cells; actives raise or lower the signal;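 further: MIG protein level measured by ELISA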
[17] = read-out: serum amyloid A (SAA), SAA1 (gene 6288); assay: BSK_CASM3C_SAA: BioMAP Diversity Plus: CASM3C Assay for serum amyloid A (SAA) Biomarker Activity (AID 2283049); settings: primary human coronary artery smooth muscle cells; actives raise or lower the signal;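 further: SAA protein level quantified by ELISA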
[18] = BSK_CASM3C_SRB: Viability Assessment in the BioMAP Diversity Plus: CASM3C Assay (AID 2283050); settings: primary human coronary artery smooth muscle cells;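 further: total protein by SRB staining as cytotoxicity measure in parallel cultures; cells exposed to compound for 24 h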
[19] = read-out: Thrombomodulin, THBD (gene 7056); assay: BSK_CASM3C_Thrombomodulin: BioMAP Diversity Plus: CASM3C Assay for Thrombomodulin Biomarker Activity (AID 2283051); settings: primary human coronary artery smooth muscle cells; actives raise or lower the signal;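 further: thrombomodulin protein level measured by ELISA 24 h after dosing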
[20] = read-out: Tissue Factor, F3 (gene 2152); assay: BSK_CASM3C_TissueFactor: BioMAP Diversity Plus: CASM3C Assay for Tissue Factor Biomarker Activity (AID 2283052); settings: primary human coronary artery smooth muscle cells; actives raise or lower the signal;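 further: cell surface tissue factor protein level read by ELISA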

Measured: AC50

CC(=O)OC1CC(C)OC(C)O1 (stereo not given)
inactive: [1] | [2] | [3] | [4] | [5] | [6] | [7] | [8] | [9] | [10] | [11] | [12] | [13] | [14] | [15] | [16] | [17] | [18] | [19] | [20]

COC(=O)CCCC(=O)OC
inactive: [1] | [2] | [3] | [4] | [5] | [6] | [7] | [8] | [9] | [10] | [11] | [12] | [13] | [14] | [15] | [16] | [17] | [18] | [19] | [20]

CC(C)COC(=O)CCCCC(=O)OCC(C)C
inactive: [1] | [2] | [3] | [4] | [5] | [6] | [7] | [8] | [9] | [10] | [11] | [12] | [13] | [14] | [15] | [16] | [17] | [18] | [19] | [20]

C#CC(O)C(CC)CCCC (stereo not given)
active: [15] 37 µM
inactive: [1] | [2] | [3] | [4] | [5] | [6] | [7] | [8] | [9] | [10] | [11] | [12] | [13] | [14] | [16] | [17] | [18] | [19] | [20]

Cc1c(C)c2c(c(C)c1O)CCC(C)(COc1ccc(CC3SC(=O)NC3=O)cc1)O2 (stereo not given)
inactive: [8] | [10] | [11] | [12] | [13] | [14] | [16] | [17] | [18] | [20]
active: [1] 31.8 µM | [2] 14.2 µM | [3] 31.8 µM | [4] 26.2 µM | [5] 14.7 µM | [6] 15.3 µM | [7] 29.6 µM | [9] 9.19 µM | [15] 6.88 µM | [19] 5.08 µM

OCC(CO)n1cnc(-c2ccc(F)cc2)c1-c1ccnc(Oc2ccccc2)n1
active: [5] 1.29 µM | [6] 3.97 µM | [8] 0.654 µM | [11] 0.408 µM | [12] 0.759 µM
inactive: [1] | [2] | [3] | [4] | [7] | [9] | [10] | [13] | [14] | [15] | [16] | [17] | [18] | [19] | [20]

CC(C)c1cccc(C(C)C)c1NC(=O)NS(=O)(=O)c1cc(C(C)(C)O)co1
inactive: [1] | [2] | [3] | [4] | [5] | [6] | [7] | [8] | [9] | [10] | [11] | [12] | [13] | [14] | [15] | [16] | [17] | [18] | [19] | [20]

C=CCCCCCCCCCCCC
inactive: [1] | [2] | [3] | [4] | [5] | [6] | [7] | [8] | [9] | [10] | [11] | [12] | [13] | [14] | [15] | [16] | [17] | [18] | [19] | [20]

CCCCCCC(CCCCCCCCCCC(=O)OCC(COC(C)=O)OC(C)=O)OC(C)=O (stereo not given)
inactive: [1] | [7] | [8] | [10] | [11] | [12] | [13] | [14] | [15] | [16] | [17] | [18] | [19] | [20]
active: [2] 11.4 µM | [3] 13.7 µM | [4] 7.57 µM | [5] 7.39 µM | [6] 13.2 µM | [9] 3.58 µM

O=C1c2c(O)cccc2Cc2cccc(O)c21
inactive: [1] | [2] | [3] | [4] | [5] | [6] | [7] | [8] | [9] | [10] | [11] | [12] | [13] | [14] | [16] | [17] | [18] | [19] | [20]
active: [15] 9.85 µM

CCCCCCCCCC[N+](C)(C)[O-]
inactive: [1] | [2] | [3] | [4] | [5] | [6] | [7] | [8] | [9] | [10] | [11] | [12] | [13] | [14] | [15] | [16] | [17] | [18] | [19] | [20]

CCCCCCCCCCCCCCOS(=O)(=O)O
active: [1] 20 µM | [2] 17.4 µM | [3] 34.2 µM | [4] 30.5 µM | [5] 20 µM | [6] 28.6 µM | [7] 16.1 µM | [9] 18.8 µM
inactive: [8] | [10] | [11] | [12] | [13] | [14] | [15] | [16] | [17] | [18] | [19] | [20]

O=C(N[C@@H](c1ccccc1)[C@@H]1CCCCN1)c1cccc(C(F)(F)F)c1Cl
inactive: [1] | [8] | [10] | [11] | [12] | [14] | [16] | [17] | [19] | [20]
active: [2] 33.5 µM | [3] 34.7 µM | [4] 36.7 µM | [5] 32.4 µM | [6] 28.7 µM | [7] 33.3 µM | [9] 24 µM | [13] 15.4 µM | [15] 30.3 µM | [18] 30.9 µM
